Results reported in PubChem BioAssay AID2662 (National Center for Advancing Translational Sciences (NCATS), 2010).
Hit rate of the full screen: of about 290,000 compounds, about 110 (0.038%) were called active. About 3% were inconclusive and are not listed. The call rests on the fitted dose curve; in most records, active means well fitted inhibition curve with a large enough effect in the polarisation, with a control signal flat (not every such curve was filed as active); inconclusive means small, poorly fitted or top-dose-only effect, or effect the other way, or a change in a side signal; inactive means no such curve, though single readings can be large or run the other way; the % refers to the polarisation. What follows is part of a selection rich in actives, with near analogues and random picks from the rest. Entries that show only a call come without a potency.

molecular target: Histone-lysine N-methyltransferase 2A (Homo sapiens) (UniProt Q03164); assay: qHTS Fluorescence Polarization Assay for Inhibitors of MLL CXXC domain - DNA interaction; conditions: MLL-CXXC / FITC-HOXA9 DNA fluorescence polarization; series mostly up to 115 µM
Sequence (Q03164 whole entry, looked up, the tested form may be a part): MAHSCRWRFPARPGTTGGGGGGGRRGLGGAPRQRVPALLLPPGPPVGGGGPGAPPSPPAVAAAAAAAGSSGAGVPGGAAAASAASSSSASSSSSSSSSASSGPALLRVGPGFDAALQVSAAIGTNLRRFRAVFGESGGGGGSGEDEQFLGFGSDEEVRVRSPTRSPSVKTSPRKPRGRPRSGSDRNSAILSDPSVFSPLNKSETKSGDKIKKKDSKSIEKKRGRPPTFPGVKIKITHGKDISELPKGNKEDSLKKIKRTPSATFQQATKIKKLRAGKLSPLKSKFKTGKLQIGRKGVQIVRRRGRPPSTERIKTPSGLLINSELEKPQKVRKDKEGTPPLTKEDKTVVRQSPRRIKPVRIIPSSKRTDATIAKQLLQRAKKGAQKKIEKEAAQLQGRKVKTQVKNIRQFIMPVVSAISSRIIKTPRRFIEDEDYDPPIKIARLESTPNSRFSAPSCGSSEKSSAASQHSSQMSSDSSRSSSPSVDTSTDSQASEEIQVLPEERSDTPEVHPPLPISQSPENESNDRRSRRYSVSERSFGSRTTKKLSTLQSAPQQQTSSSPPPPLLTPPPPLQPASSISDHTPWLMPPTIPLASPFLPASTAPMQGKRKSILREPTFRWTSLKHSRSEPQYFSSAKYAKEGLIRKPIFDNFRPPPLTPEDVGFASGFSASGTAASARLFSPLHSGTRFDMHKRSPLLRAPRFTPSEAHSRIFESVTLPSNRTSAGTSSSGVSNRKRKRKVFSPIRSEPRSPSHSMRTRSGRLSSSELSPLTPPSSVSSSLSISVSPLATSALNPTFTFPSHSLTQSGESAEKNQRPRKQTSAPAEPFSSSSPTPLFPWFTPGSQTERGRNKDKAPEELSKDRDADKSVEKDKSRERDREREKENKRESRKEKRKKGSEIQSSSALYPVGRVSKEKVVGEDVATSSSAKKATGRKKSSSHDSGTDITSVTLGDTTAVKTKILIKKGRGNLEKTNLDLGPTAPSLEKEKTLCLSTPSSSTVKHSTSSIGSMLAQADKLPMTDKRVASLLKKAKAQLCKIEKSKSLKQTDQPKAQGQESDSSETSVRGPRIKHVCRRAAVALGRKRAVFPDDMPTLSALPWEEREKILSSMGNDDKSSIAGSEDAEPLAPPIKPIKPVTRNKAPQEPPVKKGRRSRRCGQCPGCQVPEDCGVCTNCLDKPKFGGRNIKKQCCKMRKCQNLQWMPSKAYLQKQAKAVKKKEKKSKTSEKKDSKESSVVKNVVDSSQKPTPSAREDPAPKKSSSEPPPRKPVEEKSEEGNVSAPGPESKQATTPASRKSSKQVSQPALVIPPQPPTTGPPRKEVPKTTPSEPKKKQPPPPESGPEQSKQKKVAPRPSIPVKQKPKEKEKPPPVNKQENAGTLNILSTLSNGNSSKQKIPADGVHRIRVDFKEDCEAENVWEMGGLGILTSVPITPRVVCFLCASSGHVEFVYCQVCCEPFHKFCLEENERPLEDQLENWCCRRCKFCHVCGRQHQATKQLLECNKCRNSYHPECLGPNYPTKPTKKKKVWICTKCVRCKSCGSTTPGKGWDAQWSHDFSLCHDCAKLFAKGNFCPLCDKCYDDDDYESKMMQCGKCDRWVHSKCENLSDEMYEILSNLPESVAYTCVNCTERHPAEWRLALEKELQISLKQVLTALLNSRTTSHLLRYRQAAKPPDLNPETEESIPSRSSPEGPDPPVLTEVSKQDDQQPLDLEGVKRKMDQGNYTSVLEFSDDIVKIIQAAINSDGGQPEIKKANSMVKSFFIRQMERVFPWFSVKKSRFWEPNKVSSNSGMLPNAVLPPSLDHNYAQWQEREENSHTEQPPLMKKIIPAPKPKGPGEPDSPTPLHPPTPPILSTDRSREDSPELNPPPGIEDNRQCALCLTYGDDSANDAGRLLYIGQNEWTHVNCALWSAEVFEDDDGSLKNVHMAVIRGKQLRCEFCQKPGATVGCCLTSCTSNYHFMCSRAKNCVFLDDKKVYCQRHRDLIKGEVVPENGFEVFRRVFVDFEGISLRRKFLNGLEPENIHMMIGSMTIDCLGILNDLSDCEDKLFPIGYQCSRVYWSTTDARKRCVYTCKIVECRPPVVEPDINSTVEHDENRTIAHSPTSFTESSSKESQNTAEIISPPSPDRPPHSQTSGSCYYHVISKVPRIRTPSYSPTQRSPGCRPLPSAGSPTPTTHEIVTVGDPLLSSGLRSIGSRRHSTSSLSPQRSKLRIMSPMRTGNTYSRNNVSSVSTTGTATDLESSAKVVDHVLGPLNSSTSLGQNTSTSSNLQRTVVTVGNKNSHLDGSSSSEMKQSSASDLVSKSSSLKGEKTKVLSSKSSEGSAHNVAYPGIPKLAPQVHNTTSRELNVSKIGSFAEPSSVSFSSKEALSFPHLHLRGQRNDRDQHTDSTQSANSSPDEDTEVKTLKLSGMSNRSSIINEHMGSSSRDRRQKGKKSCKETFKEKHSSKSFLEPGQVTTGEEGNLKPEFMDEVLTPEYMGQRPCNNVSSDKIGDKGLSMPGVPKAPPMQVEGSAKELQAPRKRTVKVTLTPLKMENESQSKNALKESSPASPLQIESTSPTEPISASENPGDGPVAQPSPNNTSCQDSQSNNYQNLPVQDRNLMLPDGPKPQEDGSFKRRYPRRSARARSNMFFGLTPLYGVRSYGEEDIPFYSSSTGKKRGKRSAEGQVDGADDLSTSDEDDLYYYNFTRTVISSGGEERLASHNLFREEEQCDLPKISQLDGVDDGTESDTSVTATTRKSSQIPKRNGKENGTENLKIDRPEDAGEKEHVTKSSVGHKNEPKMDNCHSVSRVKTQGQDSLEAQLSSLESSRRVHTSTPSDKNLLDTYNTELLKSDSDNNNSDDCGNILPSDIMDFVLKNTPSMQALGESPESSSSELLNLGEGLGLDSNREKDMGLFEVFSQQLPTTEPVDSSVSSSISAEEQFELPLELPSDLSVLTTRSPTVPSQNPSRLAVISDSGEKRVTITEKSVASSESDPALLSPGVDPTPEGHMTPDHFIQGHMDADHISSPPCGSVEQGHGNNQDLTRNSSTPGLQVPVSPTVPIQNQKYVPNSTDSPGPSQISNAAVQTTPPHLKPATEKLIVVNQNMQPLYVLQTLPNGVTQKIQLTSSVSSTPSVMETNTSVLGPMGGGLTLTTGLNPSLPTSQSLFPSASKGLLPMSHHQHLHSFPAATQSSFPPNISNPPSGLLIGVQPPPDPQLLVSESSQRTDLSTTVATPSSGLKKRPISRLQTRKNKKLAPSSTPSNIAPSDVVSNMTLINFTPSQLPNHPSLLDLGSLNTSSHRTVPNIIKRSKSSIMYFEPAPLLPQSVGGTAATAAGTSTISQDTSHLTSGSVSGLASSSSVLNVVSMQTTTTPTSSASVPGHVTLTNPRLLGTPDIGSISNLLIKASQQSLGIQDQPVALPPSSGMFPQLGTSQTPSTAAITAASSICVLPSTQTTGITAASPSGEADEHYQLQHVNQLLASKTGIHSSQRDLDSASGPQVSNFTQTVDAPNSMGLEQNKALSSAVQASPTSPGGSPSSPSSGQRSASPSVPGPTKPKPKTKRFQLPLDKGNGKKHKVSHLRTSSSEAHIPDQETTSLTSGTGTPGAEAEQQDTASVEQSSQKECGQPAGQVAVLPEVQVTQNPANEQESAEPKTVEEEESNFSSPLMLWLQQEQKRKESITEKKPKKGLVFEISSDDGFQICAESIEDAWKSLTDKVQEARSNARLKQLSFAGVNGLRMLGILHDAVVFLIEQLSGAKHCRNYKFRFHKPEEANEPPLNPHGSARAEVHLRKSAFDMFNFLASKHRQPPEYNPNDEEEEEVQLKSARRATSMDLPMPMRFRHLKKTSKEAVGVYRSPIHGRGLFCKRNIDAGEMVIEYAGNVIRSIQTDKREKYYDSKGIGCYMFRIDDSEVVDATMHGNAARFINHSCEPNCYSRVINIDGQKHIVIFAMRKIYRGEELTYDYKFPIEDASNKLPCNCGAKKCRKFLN
In short: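 Fluorescence polarization: 7 uM MLL-CXXC (stock) preincubated 5 min with compounds, then 50 nM fluorescein-HOX-A9 DNA (stock) added; 30 min ambient. Buffer 50 mM Tris-HCl pH 7.5, 50 mM NaCl, 1 mM DTT, 0.05% BSA.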
Potency means the concentration at half of the fitted maximal effect.

SMILES	Potency
COC(=O)c1cc(S(=O)(=O)Nc2ccc(C)c(F)c2)c[nH]1	inactive
Cc1nn(C(C)(C)C)c(OC(=O)CC(C)C)c1S(=O)(=O)c1ccccc1	inactive
CCc1ccc(C(=O)NN=C2CCCCCC2)s1	inactive
Cc1ccc(NS(=O)(=O)c2c(C)[nH]c(C)c2C(=O)N2CCCCC2)c(C)c1	inactive
Cc1cc(C)nc(N/N=C/c2c(CO)cnc(C)c2O)n1	inactive
Cc1ccc(OCC(=O)Nc2ccc(C(=O)O)cc2NC(=O)COc2ccc(C)c(C)c2)cc1C	inactive
C[C@]12CC[C@@H]3c4ccc(O)cc4C[C@@H](CCCCCCCCCS(=O)CCCC(F)(F)C(F)(F)F)C3[C@@H]1CC[C@@H]2O (some centres undefined)	inactive
Cc1cc(C)c2c(Cn3ccnc3)cc(=O)oc2c1	inactive
Cc1ccc(/C=C2/SC(=S)N(CCC(=O)NCCCN3CCOCC3)C2=O)cc1	inactive
COc1ccc(NC(=O)CC2C(=O)NC3CCCCC3N2C(=O)c2ccc(F)cc2)cc1 (centres undefined)	inactive
Cc1ccc(C(=O)N2CC(=O)Nc3ccc(F)cc3C2c2ccc(F)cc2)cc1 (centres undefined)	inactive
O=C(NCCCN1CCOCC1)C1CCCN(S(=O)(=O)N2CCCCC2)C1 (centres undefined)	inactive
COc1cc2c(cc1OC)[C@@H](Cc1cc(OC)c(OC)c(OC)c1)[N+](C)(CCCOC(=O)CC/C=C/CCC(=O)OCCC[N+]1(C)CCc3cc(OC)c(OC)cc3[C@H]1Cc1cc(OC)c(OC)c(OC)c1)CC2 (some centres undefined)	inactive
O=C(NCCCNC(=O)c1ccccc1Cl)c1cnccn1	inactive
CCOc1cc(C(=O)O)ccc1OCCOc1ccccc1	inactive
CC(C)c1ccc(C2C(C(=O)c3ccco3)=C(O)C(=O)N2CC2CCCO2)cc1 (centres undefined)	inactive
COc1cccc(CN(C)CC2CCCN(CCc3ccc(Cl)cc3)C2)c1OC (centres undefined)	inactive
COc1ccc(-c2cc(=O)oc3cc(OCC(=O)N(C)C4CCS(=O)(=O)C4)ccc23)cc1 (centres undefined)	inactive
Cc1cccc(-n2ncc(Cl)c(Cl)c2=O)c1	inactive
CCCNC(=O)c1cnc(-c2ccccc2)nc1-c1ccccc1	inactive
COc1ccc(C)cc1Nc1nc(C)nc2c1oc1ccccc12	inactive
C[C@H](NC(=O)C1CCN(S(=O)(=O)c2ccccc2)CC1)C(=O)NCc1ccccc1	inactive
Cc1ccc(NC(=O)CSc2nn3c(=O)c(C)nnc3s2)cc1Cl	inactive
CCn1nc(C)c(CNC(=O)C2CCC(=O)N(Cc3cccc(F)c3)C2)c1C (centres undefined)	inactive
CN1C(=O)CN2CCc3ccccc3C2c2cc(Cl)ccc21 (centres undefined)	inactive
Cc1ccc(-c2csc(N3CCN(c4cc5c(cc4Cl)nc(-c4ccncc4)n5CCOCCO)CC3)n2)cc1	inactive

SMILES	Potency
O=CN1CCN(C(=O)c2ccc(Br)o2)CC1	inactive
O=C1NN(c2ccccc2)C(=O)/C1=C/c1ccc(-c2cccc(C(=O)O)c2)o1	20 µM (active)
Cc1cccc(C)c1NC(=O)CS(=O)CC(=O)N1CCN(c2ccccc2)CC1 (centres undefined)	inactive
COc1ccc(S(=O)(=O)Nc2c(C)n(C)n(-c3ccccc3)c2=O)cc1	inactive
CC(=O)c1ccc(OCC(O)CN2CCN(S(=O)(=O)c3cccc(Br)c3)CC2)cc1 (centres undefined)	inactive
Cc1cc(C)n2nc(CNS(=O)(=O)c3c(F)c(F)c(F)c(F)c3F)nc2n1	inactive
CCOC(=O)/C(N=Nc1cc(C(=O)O)cc(C(=O)O)c1)=C(\O)CCl	25.1 µM (active)
CCOc1ccccc1NC(=O)C1CCCN(S(=O)(=O)c2ccccc2)C1 (centres undefined)	inactive
COc1ccc(NC(=S)N2CCC(NC(=O)c3cccc(F)c3)CC2)cc1	inactive
Cc1nn(C)c(Cl)c1CN1CCC(Oc2ccc(C(=O)N3CCCC3)cc2)CC1	inactive
CCOc1ccc2nc(N(CCCN(C)C)C(=O)c3ccc(C(=O)c4ccccc4)cc3)sc2c1	inactive
CC(=O)Nc1cccc(Nc2nc(-c3cccs3)nc3ccccc23)c1	inactive
CS(=O)(=O)N(CC(=O)Nc1ccc(F)cc1)C1CCCCC1	inactive
COC(=O)c1ccccc1NC(=O)C1(S(=O)(=O)c2ccc(Cl)cc2)CC1	inactive
CCOC(=O)C1CCN(S(=O)(=O)c2ccc3c(c2)N(C)C(=O)CC(=O)N3C)CC1	inactive
COc1ccc(C(=O)NC(C)CCc2ccccc2)c(OC)c1 (centres undefined)	inactive
CCCNC(=O)c1ccc(N2CCC3(CC2)CC(c2ccc(Cl)cc2)=NO3)c([N+](=O)[O-])c1	inactive
[2H]C(CCOS(N)(=O)=O)c1ccccc1 (centres undefined)	inactive
O=C(NCCCn1ccnc1)c1cc2c(s1)CCCC2	inactive
CCCc1cc(C(=O)N2CCCC(CO)(CCCc3ccccc3)C2)n(C)n1 (centres undefined)	inactive
CCOC(CNC(=O)C(=O)NCC(c1ccco1)N1CCN(c2ccc(OC)cc2)CC1)OCC (centres undefined)	inactive
O=C(NCCCN1CCCCC1)C1CC(=O)N(CCc2ccccc2)C1 (centres undefined)	inactive
O=c1[nH]cnc(O)c1C(c1ccc(F)cc1)c1c(O)nc[nH]c1=O	inactive
Cc1cc(N=Nc2ccc3ccccc3c2)ccc1O	inactive
COc1cccc(OCC(O)CNC(=O)c2oc3c(C)c(C)ccc3c2C)c1 (centres undefined)	inactive
NNC(=O)CSc1nnc(-c2ccccc2)n1-c1ccccc1	inactive

SMILES	Potency
COc1ccc(OCCn2ccnc2C)cc1	inactive
Cc1ccc(S(=O)(=O)NCCCn2ccnc2)cc1C(=O)NC(C)C	inactive
COc1ccc(N(CC(=O)Nc2ccc(F)c(F)c2)S(=O)(=O)c2c(C)[nH]c(=O)[nH]c2=O)cc1	inactive
C[C@H](NC(=O)C1CC(=O)N(c2ccc3c(c2)OCCO3)C1)C(=O)N1CCC(C(=O)O)CC1 (some centres undefined)	inactive
COCCCN1C(=O)C(=O)/C(=C(/O)c2ccc(S(=O)(=O)N3CCOCC3)cc2)C1c1ccc(F)cc1 (centres undefined)	inactive
CCC1CCCCN1C(=S)Nc1ccc(S(=O)(=O)Nc2ncccn2)cc1 (centres undefined)	inactive
O=C(N/N=C/c1cccnc1)c1ccc(NC(=O)c2ccc(F)cc2)cc1	inactive
CC(=O)NC1CCN(CC(=O)Nc2nccs2)CC1	inactive
O=C(COc1ccc(Cl)cc1)Nc1ccc2c(c1)OCO2	inactive
CCc1ccccc1NC(=S)Nc1cc(OC)c(NC(=O)C(C)C)cc1OC	inactive
CC(=O)Nc1ccc(C(=O)N(C2=NC(C)CS2)c2ccc(Cl)cc2)cc1 (centres undefined)	inactive
COc1cccc(N(CC(=O)NC2CCCC2)C(=O)Cn2nnc(-c3ccc(C)o3)n2)c1	inactive
COc1cc(/C=C2/C(=O)NN(c3cccc(Cl)c3)C2=O)cc(Br)c1O	inactive
Clc1ccc(C(Cn2ccnc2)OCc2ccsc2Cl)c(Cl)c1 (centres undefined)	inactive
COc1ccc(N(CC(=O)Nc2cc(OC)cc(OC)c2)S(=O)(=O)c2c(C)n[nH]c2C)cc1	inactive
NC(=O)c1cc(S(=O)(=O)N2CCCC2)ccc1OCc1ccc(F)cc1	inactive
CCOc1ccc(S(=O)(=O)N2CCCC(C(=O)N3CCC(C(N)=O)CC3)C2)cc1Cl (centres undefined)	inactive
O=C(CCn1nnc2ccccc21)OCC(=O)c1ccc([N+](=O)[O-])cc1	inactive
CC(C)NC(=O)C(c1ccc(F)cc1)N(C(=O)CCC(=O)Nc1ccccn1)c1ccccc1F (centres undefined)	inactive
CCN(CC)CCCNC(=S)N(CCO)Cc1cc2cc3c(cc2[nH]c1=O)OCO3	inactive
COc1ccc(C(=O)CCC(=O)Nc2cccnc2)c(OC)c1	inactive
O=c1c2cc([N+](=O)[O-])ccc2nc2n1CCC2	inactive
COc1ccccc1N1CCN(C(=O)c2cc(=O)c3cc(C)ccc3o2)CC1	inactive
Cc1cc(C)c2nc(N3CCC(C(=O)NCCN4CCOCC4)CC3)sc2c1	inactive
Cc1ccc(NS(=O)(=O)c2ccc(-c3coc(C)n3)cc2)c(C)c1	inactive
CCCOc1ccc(-c2c(C(=O)N/N=C/c3ccco3)nnn2-c2nonc2N)cc1	inactive

SMILES	Potency
CN1C(=O)[C@H]2[C@@H](C3CC3)N3C(=O)CN(Cc4ccccc4)C(=O)[C@@]3(C)[C@H]2C1=O	inactive
COc1ccc2cc(S(=O)(=O)Nc3ccccn3)ccc2c1	inactive
O=C(Nc1ncc([N+](=O)[O-])s1)C1COc2ccccc2O1 (centres undefined)	inactive
COc1cc(/C=C2/C(=O)NN(c3ccc(F)cc3)C2=O)cc([N+](=O)[O-])c1O	20 µM (active)
CC(C(=O)Nc1ccc(O)c(C(=O)O)c1)N1C(=O)/C(=C/c2cccs2)SC1=S (centres undefined)	inactive
O=C(c1cc2ccccc2o1)N1CCN(c2cccc(C(F)(F)F)c2)CC1	inactive
COc1ccc(-c2cc(=O)oc3cc(OC(C)C(=O)Nc4ccc(CN5CCOCC5)cc4)ccc23)cc1 (centres undefined)	inactive
Cc1c(CN2CCC(n3nccc3NC(=O)CCc3ccccc3)CC2)cnn1C	inactive
COc1ccc(CN2CCCC(N3CCc4ccccc4C3)C2)c(O)c1 (centres undefined)	inactive
CCN1C(=S)N[C@@H](CCc2ccccc2)[C@H](C(=O)OC)[C@H]1C	inactive
O=S(=O)(NC1CCCCC1N1CCN(c2ccccc2F)CC1)c1ccccc1 (centres undefined)	inactive
CC(C)CNC(=O)C(=O)NCC(c1ccc2c(c1)OCO2)N1CCOCC1 (centres undefined)	inactive
Cc1cccc(OCC(O)CN2CCN(S(=O)(=O)c3ccc(C)cc3C)CC2)c1 (centres undefined)	inactive
Cc1ccc(CN(C)Cc2cc(=O)oc3cc(C)c(Cl)cc23)cc1	inactive
CCOC(=O)c1cccc(NC(=O)C2CCN(c3ncnc4c3nc3n4CCCCC3)CC2)c1	inactive
CCCCC(=O)Nc1c2c(nn1-c1ccc([N+](=O)[O-])cc1)CS(=O)(=O)C2	inactive
Cc1cc(C)cc(OCC(=O)Nc2cc(NC(=O)COc3cc(C)cc(C)c3)cc(C(=O)O)c2)c1	inactive
CCCCc1nc2cc(C(=O)NCCc3cnn(C)c3)ccc2o1	inactive
O=C(c1cccc(Br)c1)N1CCN(C2=NS(=O)(=O)c3ccccc32)CC1	inactive
Cn1c(N2CCOCC2)c(C=O)c2ccccc21	inactive
COc1cccc(CNC(=O)COc2cc(O)c3c(c2)OC(C)(C)CC3=O)c1	inactive
O=C1C2CCCN2C(=O)N1CCCCN1CCN(c2cccc(C(F)(F)F)c2)CC1 (centres undefined)	inactive
NC(=O)C1CCN(C(=O)/C(=C/c2ccco2)NC(=O)c2ccccc2)CC1	inactive
CCCc1nnc(NC(=O)CCC(=O)N2CCN(S(=O)(=O)c3ccc(OC)cc3)CC2)s1	inactive
OCC(CO)NC1C[C@](O)(CO)[C@@H](O)[C@H](O)[C@H]1O (some centres undefined)	inactive
CC(=O)c1c(C)n(-c2ccc(C)cc2)c2ccc(O)cc12	inactive
